NCF1 inh: p47phox (human) inhibition | P14598 | p47phox/p22phox peptide binding, fluorescence polarization, 2 h | inhibition, % at 24.7 µM | 0.53% of 220,000 active | AID 1274;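 active = inhibition above about 30%, limit read from the data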;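 also: 0% = p47phox with labelled peptide and 100% = labelled peptide alone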
EP2 modulator: modulators of human EP2 prostaglandin E2 receptor; EP2-expressing cells, cAMP HTRF FRET, PGE2 co-stimulation; induction, % at 25 µM; 0.83% of 260,000 active; AID 940;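 active = compounds whose cAMP rise, as percent of the full-agonist control response, exceeds 60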;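 also: rat C6 glioma line stably carrying human EP2 under a CMV promoter; the protocol text gives 20 µM as final concentration; 100% = response of wells given 1 µM PGE2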
HSV augment: HSV replication enhancement | HSV replication augmentation in cells, fold increase | AID 1956 | maximum fold increase | 0.005% of 220,000 active; in the data active = maximum fold increase above about 1.5; tested in PC3 cells
PGE2 EP2 inh: inhibitors of human EP2 prostaglandin E2 receptor | P43116 | C6 glioma cells expressing human EP2, cAMP TR-FRET; cells stimulated with saturating PGE2 | inhibition, % at 25 µM | 0.52% of 260,000 active;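 active = percent inhibition above 40 after rounding to a whole number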;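 also: rat C6 glioma host cells with rolipram phosphodiesterase inhibitor present; the protocol text gives 20 µM as final concentration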
Furin inh: human furin inhibition. P09958. purified furin, fluorogenic substrate cleavage. inhibition, % at 20 µM or 30 µM. 0.061% of 220,000 active; in the data active = inhibition above about 25%
Wee1 stabilizer: human Wee1 degradation inhibition, primary screen; 1.2% of 220,000 active; AID 1321; HeLa Luc-Wee1K328M stability, luciferase luminescence; 100% = proteasome inhibitor MG132 effect; reporter increase, % at 5 µM;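 active = activation above the mean of all tested compounds plus 3 SD, set per screening run, cut at about 8.8% in these data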;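 also: cells exposed to compound for 20 h before luminescence read; 0% = DMSO alone and 100% = MG132 at 30 µM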
Target sequence (P30291 whole entry K328M): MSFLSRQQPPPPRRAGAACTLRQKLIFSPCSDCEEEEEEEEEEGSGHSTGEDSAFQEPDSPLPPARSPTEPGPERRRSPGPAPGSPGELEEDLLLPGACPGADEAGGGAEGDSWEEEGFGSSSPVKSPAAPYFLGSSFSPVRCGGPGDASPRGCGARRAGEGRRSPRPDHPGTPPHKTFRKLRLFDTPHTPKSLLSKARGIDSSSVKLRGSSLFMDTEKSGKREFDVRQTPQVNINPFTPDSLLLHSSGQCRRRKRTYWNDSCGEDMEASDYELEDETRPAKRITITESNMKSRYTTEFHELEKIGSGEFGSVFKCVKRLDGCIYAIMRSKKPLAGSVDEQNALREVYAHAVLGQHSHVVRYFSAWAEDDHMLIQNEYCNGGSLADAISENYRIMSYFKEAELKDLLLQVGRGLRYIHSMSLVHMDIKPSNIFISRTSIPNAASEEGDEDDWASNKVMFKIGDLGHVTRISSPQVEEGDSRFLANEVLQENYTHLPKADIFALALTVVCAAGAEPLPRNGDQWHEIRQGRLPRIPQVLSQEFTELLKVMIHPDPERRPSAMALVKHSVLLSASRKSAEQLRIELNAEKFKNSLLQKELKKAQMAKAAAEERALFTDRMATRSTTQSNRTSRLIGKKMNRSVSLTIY
* marks the source's active call; other numbers are inactive results; i = inactive; u = inconclusive; x = no result shown; + = active, no number; ! = not active in a repeat. In the library only some 2.8% were active in any assay of this set; here they are far more common.

SMILES | NCF1 inh | EP2 modulator | HSV augment | PGE2 EP2 inh | Furin inh | Wee1 stabilizer
O=[N+]([O-])c1ccc(Cl)c(CNc2ncnc3c2ncn3[C@@H]2CCCCO2)c1 | x | 13 | x | 43* | x | x
CC1CCCCN1S(=O)(=O)c1ccc(C(=O)Nc2ccccc2-c2nc3ccccc3[nH]2)cc1 (centres undefined) | -22 | -12 | i | 6 | -17 | 11*
CCn1c(C)cc2cc(NC(=O)CCn3nc(C)c(C)c3C)ccc21 | x | -24 | x | 7 | x | x
Cc1ccccc1C(=O)Nc1nncs1 | 3 | 4 | i | 5 | -17 | -3
O=C1/C(=C/c2ccncc2)SC(=S)N1Cc1ccccc1 | 0 | -22 | i | 44* | -8 | 2
O=C(CSc1nnc2scc(-c3ccc(F)cc3)n12)Nc1nccs1 | x | 26 | x | 9 | x | x
COC(=O)c1ccccc1S(=O)(=O)C(C)(C)C | -4 | 26 | i | 11 | -11 | -1
O=C(Cc1ccccc1)Oc1ccc2c3c(c(=O)oc2c1)CCC3 | x | -17 | x | 12 | x | x
Cc1cc(C)c2c(SCc3ccc(Cl)cc3Cl)nc(N)nc2n1 | x | -1 | x | 47* | x | x
CCOC(=O)COc1ccc2c(=O)c(-c3ccccc3OC)coc2c1 | -2 | -9 | i | 2 | -26 | -3
CN(C)/C=C/C(=O)c1cnc(-c2ccccc2)s1 | -5 | -21 | i | 6 | -18 | 10*
N#C/C(=C\c1ccc(C(=O)O)cc1)c1nc2sc3c(c2c(=O)[nH]1)CCCC3 | 104* | -58 | u | 16 | -4 | -2
CN(C)CCNC(=O)/C(=C/c1ccc(-c2ccc(Cl)cc2Cl)o1)NC(=O)c1ccccc1 | 32* | -44 | i | 14 | 2 | -2
O=C(O)c1c(C(=O)N2N=C3/C(=C/c4ccccc4)CCCC3C2c2ccccc2)cccc1[N+](=O)[O-] (centres undefined) | -12 | 17 | i | 2 | -13 | -3
CC1(C)Cc2c(c(N3CCCC3)nc3sc4c(N5CCOCC5)ncnc4c23)CO1 | x | 73* | x | 4 | x | x
CCOCCCNc1c2c(nc3c(-c4cccs4)c(C)nn13)CCC2 | x | -25 | x | x | x | x
CS(=O)(=O)N(Cc1ccc(C(=O)NN=C2CCCC2)cc1)c1ccccc1 | 3 | 17 | i | 12 | -12 | 9.3*
O=C(CCc1ccc(S(=O)(=O)NC2CCCCC2)cc1)N1CCCCCC1 | x | -33 | x | 14 | x | x
C/C(=N\Nc1ccc(F)cc1F)c1ccccc1O | -12 | -44 | i | 14 | -30 | -2
CCN1CCN(C(=O)Nc2ccc(Cl)cc2)CC1 | x | -41 | x | 14 | x | x
Cc1c(CN(C)C(=O)/C=C/c2ccc([N+](=O)[O-])cc2)cnn1C | -7 | 10 | i | 17 | -13 | 8.9*
COCCCn1c(SCc2ccc(Cl)cc2)nc2sc3c(c2c1=O)CCC3 | x | -18 | x | 9 | x | x
N=c1c(C(=O)NCc2cccnc2)cc2c(=O)n3ccccc3nc2n1Cc1cccnc1 | x | 8 | x | 12 | x | x
Nc1cccc2c1C(=O)N(C(=O)c1ccco1)C2=O | -10 | 11 | i | 11 | -13 | -3
Cc1cc(C)c2cc(CN(Cc3cccs3)Cc3nnnn3CCc3ccccc3)c(=O)[nH]c2c1 | x | 63* | x | 10 | x | x
SMILES | NCF1 inh | EP2 modulator | HSV augment | PGE2 EP2 inh | Furin inh | Wee1 stabilizer
Cc1cc2[nH]c3c(c[n+](C)c4ccccc34)c2cc1C | 50* | -60 | i | 19 | -23 | 6
N/C(=N/O)c1cn([C@H]2O[C@@H](CO)[C@H](O)[C@H]2O)c2ncnc(NO)c12 | x | 24 | x | 47* | x | x
Cc1ccc(N2C(=O)C(CN3CCCC3)C2c2ccccc2)cc1 (centres undefined) | -6 | 12 | i | 8 | -14 | 0
COc1ccccc1OCC(=O)Nn1cnnc1 | x | -34 | x | 4 | x | x
COc1ccc(C(=O)CSc2cc(C)nc3nc(C)nn23)cc1OC | 129* | -10 | i | 5 | -15 | -4
Cc1sc(NC(=O)C(C)(C)C)nc1-c1ccc2c(c1)CCN2S(C)(=O)=O | x | -91 | x | 8 | x | x
COc1ccc2nc3ccccc3nc2c1N | 11 | -62 | i | 10 | 0 | 9.0*
O=C(CSc1nnc(-c2ccccc2)n1-c1ccccc1)c1cccs1 | 35* | 38 | x | x | -24 | 0
S=C(Nc1cccc(Cl)c1)N(CCCN1CCCC1)Cc1cccn1Cc1ccc(Cl)cc1 | 43* | -34 | i | 13 | -8 | 6
COc1nccnc1NS(=O)(=O)c1ccc(NC(=S)NC(=O)/C=C/c2ccc(F)cc2)cc1 | -21 | -64 | i | 66* | -16 | 0
Cc1ccc2[nH]c(=O)c(CN(Cc3ccco3)C(=O)Cc3ccccc3)cc2c1 | x | -26 | x | 3 | x | x
O=C(Nc1ccccc1-c1ccccc1)C1CCCN(S(=O)(=O)c2ccc(-n3cnnn3)cc2)C1 (centres undefined) | x | -59 | x | 4 | x | x
CCOc1ccccc1NC(=O)CSc1nnc(-c2ccncc2)n1Cc1ccccc1 | x | 24 | x | 11 | x | x
COCCCNC(=S)N(Cc1cccnc1)Cc1cc2cccc(C)c2[nH]c1=O | x | -19 | x | 9 | x | x
CCc1cc2cccc(C)c2nc1SCC(=O)Nc1cc(OC)ccc1OC | x | 63* | x | 14 | x | x
O=C(OCC(=O)c1ccc(S(=O)(=O)N2CCCC2)cc1)C1=COCCO1 | + | -2 | i | 3 | -9 | 0
N=c1n(Cc2ccccc2)c2ccccc2n1CC(O)COc1ccc(Cl)cc1Cl (centres undefined) | 48* | -68 | i | 13 | -7 | 1
CC(=O)Nc1c(C)cc(C)c(NS(=O)(=O)c2ccc3c(c2)NC(=O)CO3)c1C | x | -24 | x | 5 | x | x
O=C(OCC(=O)N1CCCCCC1)c1ccc(S(=O)(=O)N2CCOCC2)cc1 | -4 | 10 | i | 4 | -35 | -1
COc1ccc(N/C=C(\C#N)c2nc3ccccc3n2C)c(OC)c1 | -44 | 63* | i | 6 | 0 | -1
CCCC(c1nnnn1C1CCCC1)N1CCN(C2CCCC2)CC1 (centres undefined) | x | -14 | x | 10 | x | x
COC(=O)C1=C(C)NC(C)=C(C(=O)OC)C1c1ccc(-c2ccc(C)cc2)o1 | x | 52 | x | 9 | x | x
COCCNC(=O)Cn1cc(/C=C2\C(=O)NC(=O)N(c3cccc(OC)c3)C2=O)c2ccccc21 | x | 16 | x | 14 | x | x
CC(C)C(=O)c1cn(CC(=O)N2CCOCC2)c2ccccc12 | x | -15 | x | 7 | x | x
CC(C)NC(=O)C1CCN(C(=O)c2ccc(-c3ccccc3)cc2)CC1 | -11 | -2 | i | 15 | -2 | 11*
CS(=O)(=O)N(CC(=O)Nc1ccc2c(c1)OCCO2)c1ccc(Cl)cc1 | x | -43 | x | 8 | x | x
COc1ccc(F)cc1S(=O)(=O)N1CC(C)OC(C)C1 (centres undefined) | x | 2 | x | 15 | x | x
O=C(O)c1cc(-c2ccc(/C=C3/SC(=S)N(Cc4ccccc4)C3=O)o2)ccc1Cl | -40 | -44 | u | 22 | 3 | -3
Cc1ccc(NCc2ccccc2O)cc1C | -6 | -14 | i | 8 | -25 | 10*
O=C(CSc1nnc(-c2ccccc2Cl)o1)Oc1ccc(Br)cc1 | 8 | -1 | i | 47*! | -23 | -3

Compound activity: PubChem BioAssay, several laboratories
